From the supplement of paper PMC6555819

Test system: RARb homodimer (NR concentration 270 nM)
Assay: PBM binding z-score (relative to random genomic background probes); higher = stronger binding; sequences stand for … in GC…GCGATTGACAGCGTAGAATGAAGG
Procedure, shortened: (§1)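 Each nuclear receptor dimer, without ligand, was incubated for 1 h on custom Agilent 4×180K protein-binding microarrays. Binding was detected with antibodies against each partner (one per run), and scanned fluorescence was regression-normalized. The binding z-scores are referenced to random human genomic background probes.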

| Sequence | PBM binding z-score |
| --- | --- |
| CAAACTAGGTCAAGAAGTCAAAGTCCGCTTCCCG | 3.2 |
| TCTTGTAGATCAACAGGAGGTCAAGAAAGATCGA | 3.47 |
| TCAGACAGGTGAAGGGAACTCAGGTACGCAGTCG | 0.93 |
| ATAATGAGGTTACCAAAGATCAGGGAAACGCTTG | 1.15 |
| TCGAGTAGGTTAGTCGGGGCATCCAGCCAACATA | 0.213 |
| ACAGACAGGTGATGAATGTAACTCAGGCTATCAT | -0.0762 |
| GCTATAAGTTGAAAGGGCAACCGAATGATTCTCG | 2.13 |
| ATATGTAGGGTAGCTGGGGTCATTCAGACTAGGC | 3.6 |
| CCGCCTGGGGCAAAGGTTACCATACTCAGTACGA | 2.28 |
| ACTATTAGTTGACTTAGGGCAACCTATACGACGC | 0.929 |
| ATCTCTAGGTAAGACTCAGTTCGGTGAAGAACGC | 0.505 |
| TCTTGTAGATCATAGGTTAAGAAAGCCGAAGCCT | 0.203 |
| AGAATGAGGTTAGGATCAGGGAAACAGAATACAT | 1.09 |
| GCTAGTTGGTCAGTAAAAGGTCACCCACCGGTCG | 5.12 |
| CGCCCAAGGTCAAAGGTCAGTGAAGAGATGACGG | 5.66 |
| TCTAGTTGGTGAAAGGTCACACACTCGAAATGCG | 4.86 |
| ATATGTAGGTTAGCTGGGATCATTCAGACTAGGC | 0.428 |
| CGTCCAAGGTCATAGGACGTCAGTGAAGACAGAT | 3.37 |
| TCTGCTAGGTCAGTTGGTCAGATAACGAGCTGCC | 2.62 |
| TAGCCTAGGTCATTCAGGGTCCAGTATAGAAAGC | 3.02 |

| Sequence | PBM binding z-score |
| --- | --- |
| ATCTCGAGGTAACCAAGTTCAGTGAATGCCGAAC | 1.62 |
| CCTTCTGGGCCAAAGGTCATTGATTCCAATGCTC | 4.44 |
| GTACCAAGGTGAATAGGTCGTTGTTGAGTAGGCG | 1.89 |
| CGAACTAGGTCATCCAGGACAGTGAGTACATTGA | 3.03 |
| CGTCCAAGGTCAGCAGGTCAGCGAAAGCGACGTG | 5.14 |
| GCCATTAGTTGAAAGGGCAACCGAATGATTCTCG | 2.22 |
| CCTATTAGTTGAACATAAGGGCAACCGAAGCTCG | 1.97 |
| CAAACTAGGTGAAGGTCAAAGTCGGTTTGTGCCA | 3.92 |
| CCTACAGGGCCAAAAAGGTCATTGATGCCGATAA | 4.52 |
| CATACAGGGTCAGCTAGGCCAGATTAGGGACGGC | 3.37 |
| GGAACGAGGGCATTCGAGTTGATACCATGGCGAT | 0.873 |
| CCTACTGGGCCACGAAAGGTCATTAATTCAGTGA | 4.39 |
| TCTCGGAGGACTCGAAGGTCAGAGCTTTCCAGAG | 2.73 |
| GCAGACAGGTGAAATGCAGGTAACTCAGGGTGGC | 0.337 |
| AGAAGGAGGTTATTAAGATCAGGGAATTGCGGTC | 1.32 |
| ATCTCTAGGTAACCAAGTTCAGTGATTGCCGAAC | 1.45 |
| GCAGACAGGTGAAACGCAGGTAGCTCAGGGTGGC | -0.0117 |
| CCTAGTTGGTCAGGAGGTCACACACCGGATATGA | 4.56 |
| TCTTGTAGATCAACAGGAGGTTAAGAATGATCGA | 0.596 |
| ACTATTAGTTGAGACGAGGGCAACCAATAGGTTG | 1.29 |

Test system: RARg:RXRa (NR concentration 270 nM, RXRa partner concentration 90 nM)
Assay: as above
Procedure, shortened: as §1

| Sequence | PBM binding z-score |
| --- | --- |
| CAAACTAGGTCAAGAAGTCAAAGTCCGCTTCCCG | 4.44 |
| TCTTGTAGATCAACAGGAGGTCAAGAAAGATCGA | 4.04 |
| TCAGACAGGTGAAGGGAACTCAGGTACGCAGTCG | 0.546 |
| ATAATGAGGTTACCAAAGATCAGGGAAACGCTTG | 2.37 |
| TCGAGTAGGTTAGTCGGGGCATCCAGCCAACATA | 0.0156 |
| ACAGACAGGTGATGAATGTAACTCAGGCTATCAT | 0.375 |
| GCTATAAGTTGAAAGGGCAACCGAATGATTCTCG | 2.28 |
| ATATGTAGGGTAGCTGGGGTCATTCAGACTAGGC | 3.62 |
| CCGCCTGGGGCAAAGGTTACCATACTCAGTACGA | 3.48 |
| ACTATTAGTTGACTTAGGGCAACCTATACGACGC | 0.744 |
| ATCTCTAGGTAAGACTCAGTTCGGTGAAGAACGC | 0.0648 |
| TCTTGTAGATCATAGGTTAAGAAAGCCGAAGCCT | 0.785 |
| AGAATGAGGTTAGGATCAGGGAAACAGAATACAT | 1.15 |
| GCTAGTTGGTCAGTAAAAGGTCACCCACCGGTCG | 5.56 |
| CGCCCAAGGTCAAAGGTCAGTGAAGAGATGACGG | 8.68 |
| TCTAGTTGGTGAAAGGTCACACACTCGAAATGCG | 6.24 |
| ATATGTAGGTTAGCTGGGATCATTCAGACTAGGC | 0.559 |
| CGTCCAAGGTCATAGGACGTCAGTGAAGACAGAT | 5.58 |
| TCTGCTAGGTCAGTTGGTCAGATAACGAGCTGCC | 2.67 |
| TAGCCTAGGTCATTCAGGGTCCAGTATAGAAAGC | 4.74 |

| Sequence | PBM binding z-score |
| --- | --- |
| ATCTCGAGGTAACCAAGTTCAGTGAATGCCGAAC | 0.86 |
| CCTTCTGGGCCAAAGGTCATTGATTCCAATGCTC | 5.8 |
| GTACCAAGGTGAATAGGTCGTTGTTGAGTAGGCG | 2.4 |
| CGAACTAGGTCATCCAGGACAGTGAGTACATTGA | 4.04 |
| CGTCCAAGGTCAGCAGGTCAGCGAAAGCGACGTG | 6.69 |
| GCCATTAGTTGAAAGGGCAACCGAATGATTCTCG | 1.54 |
| CCTATTAGTTGAACATAAGGGCAACCGAAGCTCG | 1.48 |
| CAAACTAGGTGAAGGTCAAAGTCGGTTTGTGCCA | 4.07 |
| CCTACAGGGCCAAAAAGGTCATTGATGCCGATAA | 4.75 |
| CATACAGGGTCAGCTAGGCCAGATTAGGGACGGC | 4.39 |
| GGAACGAGGGCATTCGAGTTGATACCATGGCGAT | 1.26 |
| CCTACTGGGCCACGAAAGGTCATTAATTCAGTGA | 4.33 |
| TCTCGGAGGACTCGAAGGTCAGAGCTTTCCAGAG | 1.7 |
| GCAGACAGGTGAAATGCAGGTAACTCAGGGTGGC | 0.64 |
| AGAAGGAGGTTATTAAGATCAGGGAATTGCGGTC | 0.881 |
| ATCTCTAGGTAACCAAGTTCAGTGATTGCCGAAC | 0.546 |
| GCAGACAGGTGAAACGCAGGTAGCTCAGGGTGGC | 0.108 |
| CCTAGTTGGTCAGGAGGTCACACACCGGATATGA | 5.11 |
| TCTTGTAGATCAACAGGAGGTTAAGAATGATCGA | 1.13 |
| ACTATTAGTTGAGACGAGGGCAACCAATAGGTTG | 0.956 |
